Experimental data as given in PubChem BioAssay (Tox21).
A number with no mark means an inactive call. Inconclusive results are not listed. Where a call stands in place of a potency, no number is given. Active and inactive are the calls of the source. Unless noted, the call rests on the fitted dose curve; in most records, active means well fitted curve in the direction sought with a large enough effect in the repeat runs; inconclusive means weak or mixed curves; inactive means no such curve, though single readings can be large; an effect the other way counts as inactive or inconclusive.

How the values were obtained:
[1] = qHTS assay to identify small molecule agonists of the estrogen receptor alpha (ER-alpha) signaling pathway in the presence of an antagonist - cell viability counter screen (AID 1259386);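 further: cells exposed to compounds for 22 h at 37 °C before the viability read; nearly all actives have a fitted effect of over 30% in size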; further: potency means the concentration at half of the fitted maximal effect
Summary of the method: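 Cytotoxicity was measured in parallel with the ERE-luciferase agonist screen, in the same wells. The cells were VM7Luc4E2, which endogenously express ER-alpha, and treatment was with compounds plus 10.0nM ICI-182,780 for 22hr.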

[2] = biological target: Progesterone receptor (Homo sapiens) (UniProt P06401); experiment: qHTS assay to identify small molecule antagonists of the progesterone receptor (PR) signaling pathway (AID 1346795; active means well fitted inhibition curve with a large enough effect in the signal ratio in the repeat runs, not every such curve was filed as active; the % refers to the signal ratio; further: potency means the concentration at half of the fitted maximal effect)
Summary of the method: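 After 6 hr plating at 37C in 2% stripped-serum medium, PR-UAS-bla HEK293T cells got compounds, then 1 nM R5020. Sixteen hours later, LiveBLAzer substrate was applied for 2 hr at room temperature and fluorescence was recorded.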

[3] = qHTS assay to identify small molecule antagonists of the TGF-beta/Smad signaling pathway - cell viability counter screen (AID 1346824); further: nearly all actives have a fitted effect of over 50% in size; further: potency means the concentration at half of the fitted maximal effect
Summary of the method: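 SBE-bla HEK 293T cells were plated overnight at 37 C, then given compounds in DMSO plus TGF-beta1 (added as 0.25 ng/mL solution) for 5 hr. After the bla read, CellTiter-Glo was added to the same wells and luminescence read after 30 min at room temperature.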

[4] = qHTS assay to identify small molecule agonists of the TGF-beta/Smad signaling pathway - cell viability counter screen (AID 1346829); further: nearly all actives have a fitted effect of over 45% in size; further: potency means the concentration at half of the fitted maximal effect
Summary of the method: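 SBE-bla HEK 293T cells plated overnight, compound exposure 5 hr at 37 C. Viability read in the same wells by CellTiter-Glo luminescence after 30 min at room temperature, following the beta-lactamase read.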

[5] = qHTS assay to identify small molecule agonists of the TGF-beta/Smad signaling pathway (AID 1346859; active means well fitted activation curve with a large enough effect in the signal ratio in the repeat runs, not every such curve was filed as active; the % refers to the signal ratio; further: series mostly up to about 77 µM)
Summary of the method: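 Dual-wavelength fluorescence (460/530 nm emission) quantified beta-lactamase expression under the Smad binding element in HEK 293T cells following 5 hr compound treatment at 37 C.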

[6] = biological target: Thyrotropin-releasing hormone receptor (Homo sapiens) (UniProt P34981); experiment: qHTS assay to identify small molecule antagonists of the thyrotropin-releasing hormone receptor (TRHR) signaling pathway (AID 1346877; active means well fitted inhibition curve with a large enough effect in the repeat runs, not every such curve was filed as active; further: series mostly up to about 51 µM)
Summary of the method: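 Antagonism is measured as suppression of the calcium response to 1 nM TRH in TRHR-HEK293 cells that have been dye-loaded for 2 h at 37 °C after overnight plating. Each compound is tested at 15 concentrations in triplicate.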

[7] = biological target: Thyrotropin-releasing hormone receptor (Homo sapiens) (UniProt P34981); experiment: qHTS assay to identify small molecule agonists of the thyrotropin-releasing hormone receptor (TRHR) signaling pathway (AID 1346891; calls by dose curve;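 further: HEK293 cells expressing TRHR with calcium dye readout; series mostly up to about 58 µM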)
Summary of the method: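 Kinetic fluorescence (3 min, 1 s intervals) reported intracellular calcium after compound transfer onto TRHR-Hek293 cells pre-loaded with dye for 2 h at 37 °C.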

[8] = Caspase-3/7 induction in HepG2 cells by small molecules, qHTS assay (AID 1346978); further: nearly all actives have a fitted effect of over 15% in size; further: potency means the concentration at half of the fitted maximal effect
Summary of the method: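 Wild-type HepG2 cells (2,000/well) were settled 5 h at 37 C, 5% CO2, then exposed to compounds in DMSO for 17 h. Caspase-3/7 activity was read by luminescence 30 min after adding Caspase-Glo 3/7 reagent at room temperature.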

[9] = Caspase-3/7 induction in CHO-K1 cells by small molecules, qHTS assay (AID 1346980); further: nearly all actives have a fitted effect of over 15% in size
Summary of the method: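 Wild-type cells were seeded at 1,500 per well and settled 5 hr at 37 C, 5% CO2, then exposed to DMSO-dissolved compounds for 17 hr. Caspase-Glo 3/7 reagent was added, and luminescence was read after 30min at room temperature.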

[10] = qHTS assay to identify small molecule agonists of the progesterone receptor (PR) signaling pathway - cell viability counter screen (AID 1346799; calls by dose curve; further: nearly all actives have a fitted effect of over 45% in size; further: potency means the concentration at half of the fitted maximal effect)
Summary of the method: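 Viability was scored by ATP luminescence (CellTiter-Glo, 30 min, room temperature) in the same wells used for the reporter readout, after 16 hr compound exposure of PR-UAS-bla HEK293T cells.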

[11] = Human pregnane X receptor (PXR) small molecule agonists, qHTS cell viability counter screen (AID 1346977); further: nearly all actives have a fitted effect of over 50% in size; further: potency means the concentration at half of the fitted maximal effect
Summary of the method: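 HepG2 cells stably carrying the PXR-Luc reporter are cultured with 5% charcoal-stripped FBS and treated with compounds for 24hr. CellTiter-Fluor is added at 23hr and fluorescence is read after 1hr.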

[12] = Caspase-3/7 induction in CHO-K1 cells by small molecules, qHTS cell viability counter screen (AID 1346979); further: nearly all actives have a fitted effect of over 35% in size; further: potency means the concentration at half of the fitted maximal effect
Summary of the method: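 Seeding: 1,500 CHO-K1 cells/well. Rest: 5hr, 37C. Treatment: compounds in DMSO, 16hr. Read: CellTiter-Fluor, 1hr, fluorescence.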

[13] = Caspase-3/7 induction in HepG2 cells by small molecules, qHTS cell viability counter screen (AID 1346981); further: nearly all actives have a fitted effect of over 30% in size; further: potency means the concentration at half of the fitted maximal effect
Summary of the method: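 Cell viability is measured as a cytotoxicity counter screen alongside the Caspase-Glo 3/7 readout in identical wells. Wild-type HepG2 cells are treated with test compounds for 16 hr at 37 C before CellTiter-Fluor addition and a 1-hr incubation.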

[14] = biological target: Nuclear receptor subfamily 1 group I member 2 (Homo sapiens) (UniProt O75469); experiment: Human pregnane X receptor (PXR) small molecule agonists, qHTS assay (AID 1346982); further: nearly all actives have a fitted effect of over 35% in size; further: potency means the concentration at half of the fitted maximal effect
Summary of the method: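 Cells: HepG2 stably carrying PXR-Luc. Medium held 5% charcoal-stripped FBS. Compounds in DMSO added after 5 hr plating, incubated 24 hr, then luminescence quantified with ONE-Glo.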

[15] = biological target: Progesterone receptor (Homo sapiens) (UniProt P06401); experiment: qHTS assay to identify small molecule agonists of the progesterone receptor (PR) signaling pathway (AID 1346784; calls by dose curve; further: nearly all actives have a fitted effect of over 30% in size)
Summary of the method: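 The screen uses PR-UAS-bla HEK 293T cells in charcoal-stripped serum (2%). Compounds are applied for 16 hr at 37C after a 6 hr pre-incubation, and reporter activity is detected with a FRET beta-lactamase substrate after 2 hr at room temperature.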

[16] = biological target: Nuclear receptor subfamily 1 group I member 2 (Rattus norvegicus) (UniProt Q9R1A7); experiment: Rat pregnane X receptor (rPXR) activation by small molecules, qHTS assay (AID 1346983); details: rPXR luciferase reporter cells, One-Glo luminescence, 24 h; max activation: hits give high values; further: nearly all actives have a fitted effect of over 20% in size
Summary of the method: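 Cell-based rPXR luciferase reporter assay, 2,000 cells per well, rested 5hr at 37 C before compound addition in DMSO, then 24 hr at 37 C. One-Glo reagent was added and luminescence read after 30 min at room temperature.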

[17] = qHTS assay to identify small molecule antagonists of the progesterone receptor (PR) signaling pathway - cell viability counter screen (AID 1346798); further: nearly all actives have a fitted effect of over 50% in size; further: potency means the concentration at half of the fitted maximal effect
Summary of the method: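 Viability was determined by ATP-based luminescence (CellTiter-Glo) in PR-UAS-bla HEK293T cells cultured in 2% charcoal-stripped serum and incubated 16 hr with compounds under R5020 stimulation.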

[18] = biological target: Nuclear receptor subfamily 1 group I member 2 (Homo sapiens) (UniProt O75469); experiment: Human pregnane X receptor (PXR) activation by small molecules, qHTS assay (AID 1346985); further: nearly all actives have a fitted effect of over 40% in size
Summary of the method: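 DPX-2 cells (HepG2 co-transfected with a PXR response element and a CYP3A4-promoter luciferase construct) were seeded at 2,000 per well, rested 5 hr at 37C, then exposed to DMSO-dissolved compounds for 24 hr. Activation was read as luciferase luminescence.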

[19] = biological target: Nuclear receptor subfamily 1 group I member 2 (Homo sapiens) (UniProt O75469); experiment: CYP3A4 induction through human pregnane X receptor (PXR) by small molecules, qHTS assay (AID 1346984); further: nearly all actives have a fitted effect of over 40% in size
Summary of the method: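 Quantitative HTS in DPX-2 cells, i.e. HepG2 transfected with PXR response element and CYP3A4-promoter luciferase. Compounds in DMSO incubated 24hr at 37C; then P450-Glo CYP3A4 substrate, 3uM final, 3hr; One-Glo luminescence.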

Nuclear receptor subfamily 1 group I member 2 (Homo sapiens), sequence (O75469 whole entry, looked up): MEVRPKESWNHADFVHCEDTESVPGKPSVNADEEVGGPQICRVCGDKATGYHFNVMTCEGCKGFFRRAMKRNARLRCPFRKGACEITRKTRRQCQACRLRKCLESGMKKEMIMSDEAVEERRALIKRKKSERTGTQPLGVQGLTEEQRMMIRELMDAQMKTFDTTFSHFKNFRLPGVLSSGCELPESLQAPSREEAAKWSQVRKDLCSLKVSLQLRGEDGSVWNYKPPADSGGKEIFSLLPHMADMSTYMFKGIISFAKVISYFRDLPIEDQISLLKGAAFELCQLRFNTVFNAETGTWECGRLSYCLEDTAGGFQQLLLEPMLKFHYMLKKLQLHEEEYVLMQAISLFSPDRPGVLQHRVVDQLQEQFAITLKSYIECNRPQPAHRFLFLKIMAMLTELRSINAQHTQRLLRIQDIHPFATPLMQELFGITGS
Thyrotropin-releasing hormone receptor (Homo sapiens), sequence (P34981 whole entry, looked up): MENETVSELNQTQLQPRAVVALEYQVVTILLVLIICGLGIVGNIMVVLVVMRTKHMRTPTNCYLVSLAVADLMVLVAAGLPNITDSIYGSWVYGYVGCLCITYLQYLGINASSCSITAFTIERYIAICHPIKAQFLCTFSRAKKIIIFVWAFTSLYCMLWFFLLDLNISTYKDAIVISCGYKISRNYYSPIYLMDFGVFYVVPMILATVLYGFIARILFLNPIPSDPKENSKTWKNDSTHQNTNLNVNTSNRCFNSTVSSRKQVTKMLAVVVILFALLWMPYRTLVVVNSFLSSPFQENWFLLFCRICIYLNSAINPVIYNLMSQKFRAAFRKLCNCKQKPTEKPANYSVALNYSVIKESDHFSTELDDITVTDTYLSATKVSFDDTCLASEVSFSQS
Nuclear receptor subfamily 1 group I member 2 (Rattus norvegicus), sequence (Q9R1A7 whole entry, looked up): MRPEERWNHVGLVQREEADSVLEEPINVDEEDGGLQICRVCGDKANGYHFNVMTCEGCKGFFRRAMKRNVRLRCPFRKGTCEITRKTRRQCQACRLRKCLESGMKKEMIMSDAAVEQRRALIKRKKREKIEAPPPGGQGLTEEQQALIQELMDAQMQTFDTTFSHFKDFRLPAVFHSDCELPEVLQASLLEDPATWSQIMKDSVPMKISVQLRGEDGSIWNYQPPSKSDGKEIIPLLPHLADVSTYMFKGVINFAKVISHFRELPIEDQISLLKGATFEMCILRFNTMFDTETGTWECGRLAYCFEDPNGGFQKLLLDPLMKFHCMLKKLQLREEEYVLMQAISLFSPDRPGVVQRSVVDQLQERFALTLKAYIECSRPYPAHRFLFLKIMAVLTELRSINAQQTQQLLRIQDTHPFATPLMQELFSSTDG
Progesterone receptor (Homo sapiens), sequence (P06401 whole entry, looked up): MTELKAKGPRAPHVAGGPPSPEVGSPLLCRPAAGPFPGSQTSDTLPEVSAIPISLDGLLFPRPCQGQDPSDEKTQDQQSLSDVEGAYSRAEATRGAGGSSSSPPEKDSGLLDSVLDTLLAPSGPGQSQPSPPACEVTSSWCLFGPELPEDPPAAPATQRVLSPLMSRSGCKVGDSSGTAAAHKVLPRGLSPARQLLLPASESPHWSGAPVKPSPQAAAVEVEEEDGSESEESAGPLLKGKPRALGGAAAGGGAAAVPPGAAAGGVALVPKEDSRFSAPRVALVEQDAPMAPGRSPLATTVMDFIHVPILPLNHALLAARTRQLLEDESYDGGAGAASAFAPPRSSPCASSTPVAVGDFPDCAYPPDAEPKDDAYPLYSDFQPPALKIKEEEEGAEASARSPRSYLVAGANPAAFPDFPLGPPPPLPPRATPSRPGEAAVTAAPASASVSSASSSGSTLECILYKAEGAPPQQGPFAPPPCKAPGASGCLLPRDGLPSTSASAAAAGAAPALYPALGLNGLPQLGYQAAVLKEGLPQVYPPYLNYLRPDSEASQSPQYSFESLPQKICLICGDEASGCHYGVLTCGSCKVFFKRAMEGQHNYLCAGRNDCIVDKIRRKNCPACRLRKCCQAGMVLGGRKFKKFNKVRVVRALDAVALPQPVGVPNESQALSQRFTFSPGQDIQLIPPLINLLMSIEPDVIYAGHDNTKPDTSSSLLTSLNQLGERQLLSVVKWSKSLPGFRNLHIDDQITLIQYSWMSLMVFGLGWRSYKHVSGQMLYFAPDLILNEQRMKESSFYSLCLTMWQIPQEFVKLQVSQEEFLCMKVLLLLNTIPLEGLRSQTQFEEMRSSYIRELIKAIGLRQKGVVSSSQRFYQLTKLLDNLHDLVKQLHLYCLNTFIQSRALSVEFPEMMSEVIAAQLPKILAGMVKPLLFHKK

Row | Compound | Potency [1] | Potency [2] | Potency [3] | Potency [4] | Potency [5] | outcome [6] | Potency [7] | Potency [8] | Potency [9] | Potency [10] | Potency [11] | Potency [12] | Potency [13] | Potency [14] | Potency [15] | max activation [16] [%] | Potency [17] | Potency [18] | Potency [19]
1 | CCOC(=O)c1ccccc1C(=C1C=C(Br)C(=O)C(Br)=C1)c1cc(Br)c(O)c(Br)c1 | inactive | 18.2 µM (active) | inactive | inactive | inactive | inactive | inactive | inactive | inactive | – | – | – | – | – | – | – | – | – | –
2 | CCCCCC[C@@H](O)C/C=C\CCCCCCCC(=O)OCC(O)CO (stereo not given in full) | inactive | inactive | inactive | inactive | inactive | inactive | inactive | inactive | inactive | inactive | inactive | inactive | inactive | 34.4 µM (active) | – | – | – | – | –
3 | CCCCCCCCC(CCCCCC)C(=O)O (stereo not given) | inactive | – | inactive | inactive | inactive | – | – | inactive | inactive | – | inactive | inactive | inactive | – | inactive | – | – | – | –
4 | Cc1ccc2c(Br)cc(Br)c(O)c2n1 | – | 18.8 µM (active) | – | inactive | inactive | inactive | inactive | inactive | inactive | – | – | 21.1 µM (active) | inactive | 11.9 µM (active) | – | -3.38 | – | – | –
5 | C=CC(=O)[O-].C=CC(=O)[O-].[Zn+2] | inactive | – | inactive | inactive | inactive | – | – | inactive | inactive | – | inactive | inactive | inactive | inactive | – | – | 67 µM (active) | – | –
6 | CCCCOc1ccc(OCCCN2CCOCC2)cc1 | inactive | – | – | inactive | inactive | – | – | – | inactive | inactive | – | – | inactive | 21.1 µM (active) | – | -1.82 | inactive | inactive | –
7 | O=C(O)CCCCCCCCCCCBr | – | inactive | inactive | inactive | – | – | inactive | inactive | inactive | – | – | inactive | inactive | inactive | inactive | – | inactive | – | –
8 | CCCCCCCCCCCCCCN(CCO)CCO | inactive | – | – | – | inactive | inactive | inactive | 30.6 µM (active) | inactive | 34.4 µM (active) | 61.1 µM (active) | – | 68.6 µM (active) | 12.2 µM (active) | – | – | – | – | –
9 | O=c1cc(-c2ccccc2)oc2ccc3ccccc3c12 | – | inactive | 13.8 µM (active) | 13.8 µM (active) | – | inactive | inactive | inactive | inactive | 19.3 µM (active) | inactive | 54.5 µM (active) | – | 2.43 µM (active) | inactive | – | 21.7 µM (active) | – | –
10 | C[C@]1(Cn2ccnn2)[C@H](C(=O)O)N2C(=O)C[C@H]2S1(=O)=O | inactive | – | – | inactive | inactive | inactive | inactive | inactive | inactive | inactive | inactive | inactive | inactive | inactive | – | -2 | inactive | inactive | inactive
11 | CC1(C)[C@H](C(=O)O)N2C(=O)C[C@H]2S1(=O)=O | inactive | – | inactive | inactive | inactive | inactive | inactive | inactive | inactive | inactive | – | – | inactive | – | – | – | inactive | – | –
12 | O=C1c2ccccc2C(=O)C1(O)O | – | inactive | – | – | – | – | – | – | inactive | inactive | – | 54.8 µM (active) | – | – | inactive | – | inactive | – | –
13 | C[C@H]1c2cccc(O)c2C(O)=C2C(=O)[C@]3(O)C(O)=C(C(N)=O)C(=O)[C@@H](N(C)C)[C@@H]3[C@@H](O)[C@@H]21 | inactive | – | inactive | inactive | – | – | – | – | inactive | – | – | inactive | inactive | inactive | – | -4.08 | inactive | inactive | inactive
14 | CC1=Nc2ccc3ccccc3c2C1(C)C | inactive | – | inactive | inactive | – | – | inactive | inactive | inactive | 24.3 µM (active) | – | – | – | – | – | – | 12.2 µM (active) | – | –
15 | CCc1ccccc1 | inactive | – | inactive | inactive | inactive | – | inactive | inactive | inactive | inactive | – | inactive | inactive | – | – | – | inactive | – | –
16 | Nc1nc2ccc([N+](=O)[O-])cc2s1 | 54.5 µM (active) | – | inactive | – | inactive | inactive | inactive | inactive | inactive | – | – | 47.2 µM (active) | 61.1 µM (active) | – | – | – | – | – | –
17 | C=COCC(C)C | inactive | – | inactive | inactive | inactive | inactive | inactive | inactive | inactive | inactive | inactive | inactive | inactive | inactive | – | – | inactive | – | –
